Laboratory results from PubChem BioAssay.
Several values for one entry are separate records, joined by “and”; a condition that tells them apart may be missing. Equal entries are not always repeated. Values without a mark were called inactive. Activity calls are given as the source filed them.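 The calls were made as follows: active = inhibition above 50%; inactive = the rest.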

assay: HepG2 cytotoxicity, primary screen, cytotoxicity control for P. falciparum antimalarial project, cell-based, ATP luminescence (AID 2303); conditions: HepG2 viability, 24-48 h, at 10 µM, hits give high values;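 also: 0% = DMSO wells and 100% = digitonin-killed cells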

SMILES	inhibition
COCCNCc1ccc(-c2ccc(CN(C(=O)NC3CCCCC3)C3CCN(Cc4ccccc4)CC3)cc2)cc1	29%
CC[C@H]1CN2CC[C@H]1C[C@H]2[C@H](O)c1cc(Cl)nc2ccc(OC)cc12	0%
CC(=O)Nc1ccc2[nH]cc(C3CCN(CC4CCN(C(=O)/C=C/c5ccc(Cl)c(Cl)c5)CC4)CC3)c2c1	10%
COc1ccccc1CNCC(O)c1cc(C(F)(F)F)ccc1C(F)(F)F (stereo unspecified)	10%
CC(C)CNCc1ccc(-c2ccc(CN(C(=O)NC3CCCCC3)C3CCN(Cc4ccccc4)CC3)cc2)cc1	39%
O=C(Nc1cc(C(F)(F)F)cc(C(F)(F)F)c1)N1CCC(CN2CCC(c3c[nH]c4ccccc34)CC2)CC1	42%
COc1ccc(OC)c(CNCC(O)c2cc(C(F)(F)F)cc(C(F)(F)F)c2)c1 (stereo unspecified)	7%
Cc1[nH]c2ccc(O)cc2c1C1CCN(CC2CCC(NC(=O)/C=C/c3ccc(Cl)c(Cl)c3)CC2)CC1 (stereo unspecified)	19%
CC[C@H]1CN2CC[C@H]1C[C@@H]2[C@@H](OC(=O)c1ccc(Cl)cc1)c1ccnc2ccc(OC)cc12	-18%
CC(=O)Nc1ccc(OCCN(CC(F)(F)F)c2ccc(C#N)cc2C(F)(F)F)cc1	-1%
COc1ccc(CC(C)NCC(O)c2cccc(Cl)c2F)cc1 (stereo unspecified)	3%
CN(c1cc(NC(=O)c2cccs2)ccn1)C1CCN(Cc2ccccc2)CC1	-2%
Cc1[nH]c2cc(F)ccc2c1C1=CCN(CCCCC2(C)C(=O)Nc3ccccc32)CC1 (stereo unspecified)	13%
Cc1cc(C(=O)NC2CCN(CC3(c4ccc(Cl)cc4)CCC3)CC2)on1	5%
O=C(c1cc(C(=O)NCc2ccc(Cl)cc2)c(=O)n(Cc2ccc(Cl)cc2)c1)c1cc(Cl)ccc1O	6%
CCCc1c(C(=O)NC2CCC(CN3CCC(c4c[nH]c5ccccc45)CC3)CC2)cnn1-c1ccccc1 (stereo unspecified)	33%
Cc1cc2ccc(CNCCc3ccccc3Br)cc2nc1N	-1%
CSc1ccc(C[C@@H](C)NC[C@H](O)c2cccc(Cl)c2)cc1	8%

SMILES	inhibition
CC(=O)N(Cc1ccccc1-c1cccc(CNCCc2ccccc2)c1)C1CCN(Cc2ccccc2)CC1	19%
CC(Cc1ccc(S(=O)(=O)N(C(C)C)C(C)C)cc1)NCC(O)c1cccc(C(F)(F)F)c1 (stereo unspecified)	21%
O=C(/C=C/c1ccc(Cl)c(Cl)c1)N1CCC(CN2CCC(c3c[nH]c4ccc(NS(=O)(=O)c5cccs5)cc34)CC2)CC1	17%
COc1ccc(CC(C)NCC(O)c2cccc(Cl)c2)cc1C (stereo unspecified)	11%
CN1CC=C(c2c[nH]c3ccc(Oc4ccccc4)cc23)CC1	40%
CC(Cc1ccc(NC(=O)[C@@H](C)NCCc2cccc(Cl)c2)cc1)NCCc1cccc(Cl)c1 (stereo partly specified)	99% (active)
Cc1csc(NC2=NCCN2)n1	10%
O=C(C=Cc1cc([N+](=O)[O-])ccc1Cl)NC1CCC(CN2CCC(c3c[nH]c4ccccc34)CC2)CC1 (stereo unspecified)	21%
CC(=O)C1(c2ccccc2)CCN(CCC2(c3ccc(Cl)c(Cl)c3)CN(C(=O)C3CCCC3)CCO2)CC1 (stereo unspecified)	11%
S=C(NCCc1ccc(Cl)cc1)NC1CCC(CN2CCC(c3c[nH]c4ccccc34)CC2)CC1 (stereo unspecified)	37% and 42%
CC(Cc1ccc(SC(C)(C)C)cc1)NCC(O)c1cccc(Cl)c1 (stereo unspecified)	14%
CS(=O)(=O)Nc1ccc2[nH]cc(C3CCN(CC4CCN(C(=O)/C=C/c5ccc(Cl)c(Cl)c5)CC4)CC3)c2c1	27%
C=C[C@@H]1CN2CC[C@H]1C[C@H]2[C@H](O)c1cc(-c2ccc(Cl)cc2)nc2ccc(OC)cc12	38%
OC(CNCc1ccccc1OC(F)F)c1cccc(C(F)(F)F)c1 (stereo unspecified)	2%
C#CCN1CCC2=C(C1)c1c(O)cc(C(C)CCCc3ccc(F)cc3)cc1OC2(C)C (stereo unspecified)	1%
CC[C@H]1CN2CC[C@H]1C[C@H]2[C@H](O)c1cc(-c2ccc3ccccc3c2)nc2ccc(OC)cc12	49%
COc1ccc2[nH]cc(C3=CCN(C[C@H]4C[C@@H]4C(=O)c4ccccc4)CC3)c2n1	22%
O=C1Nc2cccc3c2C1(CCCCCN1CC=C(c2c[nH]c4ccccc24)CC1)CCC3 (stereo unspecified)	2%
